# Test results reported in PubChem BioAssay (Tox21).
# Records with an inconclusive call do not appear. A call without a number means that no potency is given here. Activity calls are given as the source filed them. Calls come from the whole dose curve; as a rule, active = well fitted curve in the direction sought with a large enough effect in the repeat runs; inconclusive = weak or mixed curves; inactive = no such curve, though single readings can be large; an effect the other way counts as inactive or inconclusive.
# Tests used:
# [1] = target: Cytochrome P450 2D6 (Homo sapiens) (UniProt P10635); experiment: Cytochrome P450 Family 2 Subfamily D Member 6 (CYP2D6) small molecule antagonists: luciferase reporter qHTS assay (AID 1671196); note: potency is the fitted concentration of half-maximal effect
# In short: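 Enzyme and proluciferin substrate were first combined with test chemical for 10 min at room temperature. Adding NADPH regeneration solution started a 1 h reaction, stopped with luciferin detection reagent and read by luminescence 20 min later.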
# [2] = target: Cytochrome P450 2C9 (Homo sapiens) (UniProt P11712); experiment: Cytochrome P450 Family 2 Subfamily C Member 9 (CYP2C9) small molecule antagonists: luciferase reporter qHTS assay (AID 1671198); note: potency is the fitted concentration of half-maximal effect
# In short: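 CYP2C9 activity was measured with a P450-Glo proluciferin substrate. Enzyme–substrate mix was held with compound for 10 min at room temperature, then NADPH regeneration solution was added for 1 h at 37C. Luciferin product was read as luminescence.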
# [3] = target: Voltage-gated inwardly rectifying potassium channel KCNH2 (Homo sapiens) (UniProt Q12809); experiment: Human Ether-a-go-go-Related Gene (hERG) channel small molecule antagonists: fluorescence cell-based qHTS assay (AID 1671200);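 note: hERG-expressing U2OS cells given a thallium stimulus after FluxOR II dye loading; series mostly up to about 77 µM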
# In short: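 Thallium served as the potassium surrogate; its influx into dye-loaded U2OS cells carrying the channel was measured by fluorescence over 2 min.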
# [4] = target: Cytochrome P450 3A4 (Homo sapiens) (UniProt P08684); experiment: Cytochrome P450 Family 3 Subfamily A Member 4 (CYP3A4) small molecule antagonists: luciferase reporter qHTS assay (AID 1671201); note: potency is the fitted concentration of half-maximal effect
# In short: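 Relative luminescence units after 20 min with luciferin detection reagent served as read-out. Beforehand, CYP3A4 turned over a proluciferin substrate for 1 h at room temperature with NADPH regeneration, following 10 min compound preincubation.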
# [5] = target: Cytochrome P450 1A2 (Homo sapiens) (UniProt P05177); experiment: Cytochrome P450 Family 1 Subfamily A Member 2 (CYP1A2) small molecule antagonists: luciferase reporter qHTS assay (AID 1671199); note: potency is the fitted concentration of half-maximal effect
# In short: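 Compounds were incubated with CYP1A2 and a luminogenic proluciferin substrate for 10 min at room temperature before the reaction was started with NADPH regeneration solution. After 1 h, detection reagent was added and light output, proportional to CYP activity, was recorded.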
# Note: nearly all actives have a fitted effect of over 50% in size.
# Chain of Cytochrome P450 2D6 (Homo sapiens) (P10635 whole entry, looked up): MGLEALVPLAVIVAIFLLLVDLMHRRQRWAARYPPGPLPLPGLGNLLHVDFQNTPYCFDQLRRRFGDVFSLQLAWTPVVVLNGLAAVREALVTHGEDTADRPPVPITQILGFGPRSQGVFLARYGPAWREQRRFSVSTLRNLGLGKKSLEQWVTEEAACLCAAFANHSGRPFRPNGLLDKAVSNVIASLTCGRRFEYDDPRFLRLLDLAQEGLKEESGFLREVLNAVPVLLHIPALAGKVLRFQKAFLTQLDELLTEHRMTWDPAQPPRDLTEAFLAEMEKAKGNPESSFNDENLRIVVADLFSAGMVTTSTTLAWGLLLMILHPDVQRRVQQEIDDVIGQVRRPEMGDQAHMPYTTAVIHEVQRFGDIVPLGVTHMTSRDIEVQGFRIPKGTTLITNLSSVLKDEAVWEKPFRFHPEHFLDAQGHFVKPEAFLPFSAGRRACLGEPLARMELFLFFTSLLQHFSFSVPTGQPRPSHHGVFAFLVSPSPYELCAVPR
# Chain of Cytochrome P450 3A4 (Homo sapiens) (P08684 whole entry, looked up): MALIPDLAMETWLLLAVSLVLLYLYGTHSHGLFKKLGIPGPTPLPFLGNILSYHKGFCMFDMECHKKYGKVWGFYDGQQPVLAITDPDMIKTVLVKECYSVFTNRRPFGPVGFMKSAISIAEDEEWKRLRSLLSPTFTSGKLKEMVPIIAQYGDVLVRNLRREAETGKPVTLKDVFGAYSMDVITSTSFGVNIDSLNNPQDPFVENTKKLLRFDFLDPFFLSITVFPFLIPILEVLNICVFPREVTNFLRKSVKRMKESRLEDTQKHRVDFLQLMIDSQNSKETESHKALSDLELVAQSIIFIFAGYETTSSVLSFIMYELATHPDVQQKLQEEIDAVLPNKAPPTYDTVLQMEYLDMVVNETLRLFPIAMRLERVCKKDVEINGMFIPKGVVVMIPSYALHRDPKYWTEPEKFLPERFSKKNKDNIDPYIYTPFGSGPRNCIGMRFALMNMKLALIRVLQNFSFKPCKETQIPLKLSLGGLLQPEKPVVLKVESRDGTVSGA
# Chain of Cytochrome P450 1A2 (Homo sapiens) (P05177 whole entry, looked up): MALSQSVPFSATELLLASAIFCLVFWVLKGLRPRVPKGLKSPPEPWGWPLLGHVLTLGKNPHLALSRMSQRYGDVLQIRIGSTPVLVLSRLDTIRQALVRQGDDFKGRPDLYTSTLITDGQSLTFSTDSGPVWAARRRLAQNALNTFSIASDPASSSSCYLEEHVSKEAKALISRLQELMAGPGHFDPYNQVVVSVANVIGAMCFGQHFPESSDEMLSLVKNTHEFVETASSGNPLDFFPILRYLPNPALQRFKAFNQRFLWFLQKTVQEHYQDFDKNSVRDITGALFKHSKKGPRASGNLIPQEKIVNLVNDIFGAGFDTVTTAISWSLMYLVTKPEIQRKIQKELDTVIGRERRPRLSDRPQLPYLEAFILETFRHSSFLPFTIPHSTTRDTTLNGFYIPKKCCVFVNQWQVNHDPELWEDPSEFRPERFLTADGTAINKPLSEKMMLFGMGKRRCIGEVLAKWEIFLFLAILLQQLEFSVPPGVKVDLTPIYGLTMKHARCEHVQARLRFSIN
# Chain of Cytochrome P450 2C9 (Homo sapiens) (P11712 whole entry, looked up): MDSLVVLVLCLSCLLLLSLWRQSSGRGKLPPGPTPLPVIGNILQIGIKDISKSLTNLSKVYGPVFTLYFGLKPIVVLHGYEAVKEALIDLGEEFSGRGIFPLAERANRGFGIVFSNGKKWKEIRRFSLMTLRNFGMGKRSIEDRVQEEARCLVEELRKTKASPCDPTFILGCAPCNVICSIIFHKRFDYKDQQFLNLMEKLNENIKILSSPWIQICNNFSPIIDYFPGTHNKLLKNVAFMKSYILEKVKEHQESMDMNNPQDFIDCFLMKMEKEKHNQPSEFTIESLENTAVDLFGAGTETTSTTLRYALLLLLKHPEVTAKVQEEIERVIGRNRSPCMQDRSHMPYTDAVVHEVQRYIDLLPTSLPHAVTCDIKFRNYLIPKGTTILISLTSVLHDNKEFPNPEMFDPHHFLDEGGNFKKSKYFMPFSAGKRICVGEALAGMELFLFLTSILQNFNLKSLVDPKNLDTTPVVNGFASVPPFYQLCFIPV
# Chain of Voltage-gated inwardly rectifying potassium channel KCNH2 (Homo sapiens) (Q12809 whole entry, looked up): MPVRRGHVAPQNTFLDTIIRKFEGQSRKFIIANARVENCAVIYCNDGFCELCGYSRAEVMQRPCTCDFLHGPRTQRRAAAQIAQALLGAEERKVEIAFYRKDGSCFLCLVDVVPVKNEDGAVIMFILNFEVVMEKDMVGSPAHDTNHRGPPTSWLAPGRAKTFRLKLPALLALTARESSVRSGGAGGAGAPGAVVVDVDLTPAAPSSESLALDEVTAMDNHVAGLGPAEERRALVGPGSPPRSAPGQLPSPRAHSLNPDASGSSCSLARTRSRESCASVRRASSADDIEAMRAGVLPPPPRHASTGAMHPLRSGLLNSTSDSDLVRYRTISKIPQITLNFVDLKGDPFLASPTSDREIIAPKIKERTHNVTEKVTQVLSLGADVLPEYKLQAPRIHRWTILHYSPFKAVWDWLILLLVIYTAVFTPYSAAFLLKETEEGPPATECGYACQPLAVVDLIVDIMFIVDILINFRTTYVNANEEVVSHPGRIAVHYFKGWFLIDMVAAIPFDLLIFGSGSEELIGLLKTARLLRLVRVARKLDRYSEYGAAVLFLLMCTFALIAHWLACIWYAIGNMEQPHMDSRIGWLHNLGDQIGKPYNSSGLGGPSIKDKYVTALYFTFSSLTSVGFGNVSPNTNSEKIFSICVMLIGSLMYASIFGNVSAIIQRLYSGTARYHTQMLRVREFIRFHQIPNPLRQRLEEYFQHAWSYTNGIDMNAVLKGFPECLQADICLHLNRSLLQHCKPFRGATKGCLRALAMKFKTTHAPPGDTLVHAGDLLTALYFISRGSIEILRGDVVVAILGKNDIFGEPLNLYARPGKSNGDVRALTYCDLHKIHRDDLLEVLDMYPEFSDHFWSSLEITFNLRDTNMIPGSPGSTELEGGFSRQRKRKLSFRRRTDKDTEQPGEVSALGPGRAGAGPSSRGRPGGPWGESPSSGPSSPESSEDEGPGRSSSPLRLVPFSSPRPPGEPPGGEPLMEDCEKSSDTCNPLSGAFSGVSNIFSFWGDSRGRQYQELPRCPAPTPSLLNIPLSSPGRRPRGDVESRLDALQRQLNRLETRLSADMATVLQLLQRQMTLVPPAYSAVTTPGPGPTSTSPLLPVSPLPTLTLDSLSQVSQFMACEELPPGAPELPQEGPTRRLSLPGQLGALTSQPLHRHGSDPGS
Compound,Potency [1],Potency [2],Potency [3],Potency [4],Potency [5]
NS(=O)(=O)c1ccccc1OC(F)(F)F,inactive,inactive,inactive,inactive,
CC1(N)CCC(C(C)(C)N)CC1 (stereo not given),20 µM (active),inactive,,inactive,inactive
FC(F)(F)c1ccc(Cl)cc1Cl,inactive,inactive,inactive,inactive,inactive
C=CCOCC(CO)(COCC=C)COCC=C,inactive,7.17 µM (active),inactive,10.1 µM (active),25.5 µM (active)
c1ccccc1,inactive,inactive,inactive,inactive,inactive
CC(=O)OC(C)c1ccccc1 (stereo not given),inactive,inactive,,inactive,inactive
COc1cccc2sc(N)nc12,11.3 µM (active),inactive,inactive,10.1 µM (active),
CC(C)CCC(=O)CCC(C)C,inactive,inactive,inactive,inactive,39.9 µM (active)
CCCCC(CC)CNC(=O)CC(C)OC(=O)CCC(=O)O (stereo not given),17.4 µM (active),,inactive,,inactive
CCCCCCCCOC(C)=O,inactive,inactive,inactive,inactive,inactive
CC(C)CCO,inactive,inactive,inactive,inactive,inactive
O=C1CC[C@H](C(=O)N2CCCCC2)N1,inactive,inactive,inactive,inactive,inactive
C=C(C)C(=O)OCCCCCCOC(=O)C(=C)C,inactive,35.6 µM (active),inactive,inactive,
CCOC(=O)C(C)(C)C,inactive,inactive,,inactive,
COc1ccc(N=Nc2cc(C)c(N=Nc3ccc(S(=O)(=O)O)cc3)cc2OC)cc1,inactive,63.3 µM (active),inactive,inactive,
